From PubChem
STAT3 binder: binders of human STAT3. P40763. Small molecule microarray, His-STAT3 binding, anti-His fluorescence. calls only. 17,000 compounds, 0.2% hits;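 active = compounds whose four printed spots each show fluorescence over background unusually high for their array block, chance value under 7%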
NFkB binder: NF-kappa-B p105 (human) binding | 17,000 compounds, 1.3% hits | Small molecule microarray, anti-His fluorescence binding | P19838 | calls only;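 active = spot fluorescence over background significantly raised, with a chance value under 7% in all four replicate spots of the compound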;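 note: probe protein is his-tagged human p50 processed subunit at 1 µg/ml; raw spot fluorescence signals with no normalization applied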
p53 mut binder: binders of human mutant p53; AID 624136; small molecule microarray binding, anti-GST fluorescence; calls only; 17,000 compounds, 0.4% hits;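 active = compounds whose four printed spots each glow above background more than chance allows, each with a p-value under 7%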
c-Myc SMM: c-Myc (human) binding | calls only | small molecule microarray, His-c-Myc binding, anti-His fluorescence | 17,000 compounds, 1.5% hits | P01106;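 active = spot fluorescence over background with P-value below 7% in all four replicate spots, showing protein binding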;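 note: score is binary with 100 for all four spots passing and 0 otherwise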
Active calls of the source: *; i = inactive; + = active, no number. Sampled rows, rich in hits. Any-hit rate of the full collection: about 2.4%.

SMILES	STAT3 binder	NFkB binder	p53 mut binder	c-Myc SMM
CC1(C)O[C@H]2CC(=O)OC[C@@]23[C@H]1CC(=O)[C@@]1(C)C2=CC(=O)O[C@@H](c4ccoc4)[C@]2(C)CC[C@@H]13	i	+	i	+
C[C@@H]1CN([C@H](C)CO)C(=O)c2cccc(NC(=O)Nc3ccc(C(F)(F)F)cc3)c2O[C@H]1CN(C)CC1CC1	+	i	i	i
Cc1cccc(C)c1N(CC(=O)Nc1ccc(Br)cc1)S(C)(=O)=O	i	i	i	i
Cc1noc(C)c1S(=O)(=O)N(C)C[C@H]1OCCCC[C@@H](C)Oc2ccc(NC(=O)NC(C)C)cc2C(=O)N([C@@H](C)CO)C[C@H]1C	i	i	i	+
O=C(CSc1nc2c(c(C(F)(F)F)n1)CCCC2)Nc1ccccc1	i	i	i	i
C[C@@H]1CN([C@@H](C)CO)C(=O)c2cccc(NC(=O)Nc3ccc(C(F)(F)F)cc3)c2O[C@@H]1CN(C)CC1CC1	i	i	i	i
CCOC(=O)CSc1nnc2c3ccccc3n(C)c2n1	i	i	i	i
